Test results from PubChem BioAssay (NCI).
About 83,000 compounds went through this panel and 20% of them were active in at least one assay; those are over-represented in the sample as a whole.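 Results are percent growth after 48 hours of single-concentration exposure. 100 means growth as in untreated cells, lower positive values show inhibition; negative values down to -100 show cell death.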 Activity calls are given as the source filed them. How the source made its calls: active means growth percent below 10; inactive means the rest.

Legend:
Experiment in all cases: NCI-60 one-dose screen, 48 h (100 = growth as untreated, 0 = no growth, -100 = all killed)
Conditions in all cases: 10 µM unless noted
HCT-15 colon = test system: HCT-15 colon
HT29 colon = test system: HT29 colon
SNB-75 CNS = test system: SNB-75 CNS
SNB-19 CNS = test system: SNB-19 CNS
U251 CNS = test system: U251 CNS
SK-MEL-5 melanoma = test system: SK-MEL-5 melanoma
UACC-62 melanoma = test system: UACC-62 melanoma
LOX IMVI melanoma = test system: LOX IMVI melanoma
SK-MEL-28 melanoma = test system: SK-MEL-28 melanoma
PC-3 prostate = test system: PC-3 prostate

Measured: growth

Cc1cc(=O)c2c(C)ccc(C)c2[nH]1
inactive: HCT-15 colon 101% | HT29 colon 111% | SNB-75 CNS 101% | SNB-19 CNS 99.8% | U251 CNS 100% | SK-MEL-5 melanoma 110% | UACC-62 melanoma 96.4% | LOX IMVI melanoma 97.7% | SK-MEL-28 melanoma 109%

COc1cc(C2=NN(c3ccc(S(N)(=O)=O)cc3)C(c3ccc(Cl)cc3)C2)cc(OC)c1OC (configuration not stated)
inactive: HCT-15 colon 43.1% | HT29 colon 32.1% | SNB-75 CNS 41.5% | SNB-19 CNS 56.5% | U251 CNS 23.9% | SK-MEL-5 melanoma 27.5% | LOX IMVI melanoma 42.5% | SK-MEL-28 melanoma 44.3%

COc1cc(/C=C/c2cc(/C=C/c3ccc(O)c(OC)c3)n(-c3ccccc3)n2)ccc1O
active: HCT-15 colon -3.38% | HT29 colon -52.4% | SNB-75 CNS -53.2% | SNB-19 CNS 1.18% | PC-3 prostate -33.1% | SK-MEL-5 melanoma -86.5% | UACC-62 melanoma -84.4% | LOX IMVI melanoma -37.1% | SK-MEL-28 melanoma -6.73%

Cn1c2ccccc2c2nn(Cc3ccccc3)c(=O)nc21
inactive: HCT-15 colon 94.6% | HT29 colon 112% | SNB-75 CNS 77% | SNB-19 CNS 106% | U251 CNS 106% | PC-3 prostate 99.4% | UACC-62 melanoma 108% | LOX IMVI melanoma 102% | SK-MEL-28 melanoma 126%

O=C1/C(=C/c2ccc(Cl)cc2)CN(Cc2cn(CCCNc3ccnc4cc(Cl)ccc34)nn2)C/C1=C\c1ccc(Cl)cc1
active: HCT-15 colon -74.2% | HT29 colon -69.6% | SNB-75 CNS -4.46% | SNB-19 CNS -79.6% | U251 CNS -91.9% | SK-MEL-5 melanoma -86.2% | LOX IMVI melanoma -86.2% | SK-MEL-28 melanoma -82.6%

COc1c(Cl)ccc2c(-c3nc4cc(Cl)c(F)cc4s3)cc(=O)oc12
active: HT29 colon 5.31% | LOX IMVI melanoma -80.2%
inactive: HCT-15 colon 82% | SNB-75 CNS 69.3% | SNB-19 CNS 96% | U251 CNS 99.1% | PC-3 prostate 84.3% | UACC-62 melanoma 91.7% | SK-MEL-28 melanoma 111%
